# Assays:
# [1] = target: Vascular endothelial growth factor receptor 3 (Homo sapiens) (UniProt P35916); details: at 10 µM
# [2] = target: Macrophage colony-stimulating factor 1 receptor (Homo sapiens) (UniProt P07333); details: at 1 µM
# [3] = target: Macrophage colony-stimulating factor 1 receptor (Homo sapiens) (UniProt P07333); details: at 10 µM
# [4] = target: Tyrosine-protein kinase Fyn (Homo sapiens) (UniProt P06241); details: at 1 µM
# [5] = target: Tyrosine-protein kinase Fyn (Homo sapiens) (UniProt P06241); details: at 10 µM
# [6] = target: T1, Mitogen-activated protein kinase kinase kinase kinase 2 (Homo sapiens) (UniProt Q12851); details: at 1 µM
# T1 sequence (whole entry): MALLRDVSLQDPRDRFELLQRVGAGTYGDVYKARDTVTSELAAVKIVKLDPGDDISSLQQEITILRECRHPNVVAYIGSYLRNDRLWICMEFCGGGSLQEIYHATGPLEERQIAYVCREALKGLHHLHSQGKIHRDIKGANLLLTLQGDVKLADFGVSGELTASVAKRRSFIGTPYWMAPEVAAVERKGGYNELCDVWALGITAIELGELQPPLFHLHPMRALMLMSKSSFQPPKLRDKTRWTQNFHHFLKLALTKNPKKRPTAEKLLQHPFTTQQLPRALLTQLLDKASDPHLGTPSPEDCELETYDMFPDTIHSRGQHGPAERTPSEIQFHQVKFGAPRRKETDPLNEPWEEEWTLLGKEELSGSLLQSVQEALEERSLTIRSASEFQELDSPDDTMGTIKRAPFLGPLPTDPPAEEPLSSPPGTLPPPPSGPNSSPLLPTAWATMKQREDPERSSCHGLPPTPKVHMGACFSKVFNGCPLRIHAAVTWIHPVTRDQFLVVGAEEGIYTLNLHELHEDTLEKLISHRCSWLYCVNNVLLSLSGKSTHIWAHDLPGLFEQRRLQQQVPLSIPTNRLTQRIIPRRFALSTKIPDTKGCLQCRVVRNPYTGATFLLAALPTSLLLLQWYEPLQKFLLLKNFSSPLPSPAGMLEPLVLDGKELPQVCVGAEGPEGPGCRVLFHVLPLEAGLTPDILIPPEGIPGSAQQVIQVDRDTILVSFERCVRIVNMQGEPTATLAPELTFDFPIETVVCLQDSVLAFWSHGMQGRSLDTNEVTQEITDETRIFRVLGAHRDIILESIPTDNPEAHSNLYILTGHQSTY
# [7] = target: T1, Mitogen-activated protein kinase kinase kinase kinase 2 (Homo sapiens); details: at 10 µM
# [8] = target: G protein-coupled receptor kinase 5 (Homo sapiens) (UniProt P34947); details: at 10 µM
# G protein-coupled receptor kinase 5 (Homo sapiens), sequence (P34947 whole entry, looked up): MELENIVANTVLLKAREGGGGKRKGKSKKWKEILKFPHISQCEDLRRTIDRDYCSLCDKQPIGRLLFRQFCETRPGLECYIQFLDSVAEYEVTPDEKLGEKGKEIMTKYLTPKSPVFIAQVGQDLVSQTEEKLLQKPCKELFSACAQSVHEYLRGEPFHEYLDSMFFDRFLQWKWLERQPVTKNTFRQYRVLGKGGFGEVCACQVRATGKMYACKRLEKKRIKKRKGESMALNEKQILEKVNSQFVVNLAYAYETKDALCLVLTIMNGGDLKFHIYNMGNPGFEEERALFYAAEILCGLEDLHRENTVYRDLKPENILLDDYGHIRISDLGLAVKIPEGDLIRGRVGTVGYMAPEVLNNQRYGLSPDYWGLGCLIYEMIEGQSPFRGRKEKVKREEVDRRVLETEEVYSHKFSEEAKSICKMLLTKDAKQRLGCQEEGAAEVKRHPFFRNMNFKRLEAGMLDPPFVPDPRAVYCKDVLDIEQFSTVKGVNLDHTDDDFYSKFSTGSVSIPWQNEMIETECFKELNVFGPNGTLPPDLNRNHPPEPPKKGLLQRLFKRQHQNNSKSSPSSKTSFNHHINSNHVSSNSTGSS
# [9] = target: T2, Rhodopsin kinase GRK7 (Homo sapiens) (UniProt Q8WTQ7); details: at 1 µM
# T2 sequence (whole entry): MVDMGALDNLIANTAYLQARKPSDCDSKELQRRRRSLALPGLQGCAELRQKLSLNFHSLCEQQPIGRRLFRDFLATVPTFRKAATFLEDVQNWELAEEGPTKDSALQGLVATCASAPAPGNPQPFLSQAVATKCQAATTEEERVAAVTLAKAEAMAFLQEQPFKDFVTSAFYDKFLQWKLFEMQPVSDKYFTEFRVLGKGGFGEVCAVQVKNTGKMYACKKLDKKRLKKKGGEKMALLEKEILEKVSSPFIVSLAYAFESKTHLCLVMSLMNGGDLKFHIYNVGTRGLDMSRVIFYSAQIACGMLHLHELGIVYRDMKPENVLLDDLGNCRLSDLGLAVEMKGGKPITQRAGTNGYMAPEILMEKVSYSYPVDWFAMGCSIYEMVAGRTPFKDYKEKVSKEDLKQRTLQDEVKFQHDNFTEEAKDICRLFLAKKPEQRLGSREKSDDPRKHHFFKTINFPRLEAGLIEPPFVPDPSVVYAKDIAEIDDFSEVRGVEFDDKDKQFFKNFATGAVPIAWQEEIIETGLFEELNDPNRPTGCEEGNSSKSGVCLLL
# [10] = target: G protein-coupled receptor kinase 6 (Homo sapiens) (UniProt P43250); details: at 10 µM
# G protein-coupled receptor kinase 6 (Homo sapiens), sequence (P43250 whole entry, looked up): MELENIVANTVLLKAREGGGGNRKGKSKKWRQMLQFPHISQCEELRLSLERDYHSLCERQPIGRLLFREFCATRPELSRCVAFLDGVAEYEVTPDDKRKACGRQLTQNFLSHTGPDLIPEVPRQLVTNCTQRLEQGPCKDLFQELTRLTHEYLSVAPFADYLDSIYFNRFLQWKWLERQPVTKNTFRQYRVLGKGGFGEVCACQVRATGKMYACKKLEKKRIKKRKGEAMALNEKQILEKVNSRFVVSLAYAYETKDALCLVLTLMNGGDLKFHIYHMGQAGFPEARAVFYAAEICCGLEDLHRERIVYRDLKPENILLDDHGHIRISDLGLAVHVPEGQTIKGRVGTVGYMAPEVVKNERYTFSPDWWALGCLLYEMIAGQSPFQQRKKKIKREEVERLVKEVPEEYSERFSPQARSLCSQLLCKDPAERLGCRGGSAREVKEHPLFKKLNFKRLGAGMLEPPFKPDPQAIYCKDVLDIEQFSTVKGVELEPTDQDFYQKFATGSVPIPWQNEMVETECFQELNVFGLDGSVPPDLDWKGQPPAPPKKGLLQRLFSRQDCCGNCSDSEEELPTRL
# Macrophage colony-stimulating factor 1 receptor (Homo sapiens), sequence (P07333 whole entry): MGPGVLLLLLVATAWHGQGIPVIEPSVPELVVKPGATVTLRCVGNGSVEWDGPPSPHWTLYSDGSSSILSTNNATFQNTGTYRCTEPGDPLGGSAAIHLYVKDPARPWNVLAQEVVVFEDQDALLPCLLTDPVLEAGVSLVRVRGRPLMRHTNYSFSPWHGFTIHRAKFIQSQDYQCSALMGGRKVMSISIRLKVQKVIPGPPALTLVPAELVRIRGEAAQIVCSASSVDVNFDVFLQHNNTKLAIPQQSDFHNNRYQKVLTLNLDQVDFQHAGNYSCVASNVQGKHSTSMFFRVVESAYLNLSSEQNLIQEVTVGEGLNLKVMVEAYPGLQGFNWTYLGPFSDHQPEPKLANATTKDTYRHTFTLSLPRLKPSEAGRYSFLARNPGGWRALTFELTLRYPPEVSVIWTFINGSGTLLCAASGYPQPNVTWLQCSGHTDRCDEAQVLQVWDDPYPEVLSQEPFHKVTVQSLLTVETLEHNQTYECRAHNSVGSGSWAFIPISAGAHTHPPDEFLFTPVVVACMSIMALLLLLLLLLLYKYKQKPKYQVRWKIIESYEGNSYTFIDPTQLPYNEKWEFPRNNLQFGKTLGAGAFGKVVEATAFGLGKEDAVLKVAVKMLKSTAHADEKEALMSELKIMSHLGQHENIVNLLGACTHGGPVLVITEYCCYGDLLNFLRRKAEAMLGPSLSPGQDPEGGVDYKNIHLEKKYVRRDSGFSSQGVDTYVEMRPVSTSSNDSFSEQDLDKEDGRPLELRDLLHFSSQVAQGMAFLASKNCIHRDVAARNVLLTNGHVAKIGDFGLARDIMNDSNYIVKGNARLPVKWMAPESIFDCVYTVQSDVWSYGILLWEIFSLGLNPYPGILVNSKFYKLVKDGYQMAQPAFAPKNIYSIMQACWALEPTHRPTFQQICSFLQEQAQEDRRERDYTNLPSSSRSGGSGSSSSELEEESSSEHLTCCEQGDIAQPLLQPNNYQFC
# Tyrosine-protein kinase Fyn (Homo sapiens), sequence (P06241 2-537 limits assumed): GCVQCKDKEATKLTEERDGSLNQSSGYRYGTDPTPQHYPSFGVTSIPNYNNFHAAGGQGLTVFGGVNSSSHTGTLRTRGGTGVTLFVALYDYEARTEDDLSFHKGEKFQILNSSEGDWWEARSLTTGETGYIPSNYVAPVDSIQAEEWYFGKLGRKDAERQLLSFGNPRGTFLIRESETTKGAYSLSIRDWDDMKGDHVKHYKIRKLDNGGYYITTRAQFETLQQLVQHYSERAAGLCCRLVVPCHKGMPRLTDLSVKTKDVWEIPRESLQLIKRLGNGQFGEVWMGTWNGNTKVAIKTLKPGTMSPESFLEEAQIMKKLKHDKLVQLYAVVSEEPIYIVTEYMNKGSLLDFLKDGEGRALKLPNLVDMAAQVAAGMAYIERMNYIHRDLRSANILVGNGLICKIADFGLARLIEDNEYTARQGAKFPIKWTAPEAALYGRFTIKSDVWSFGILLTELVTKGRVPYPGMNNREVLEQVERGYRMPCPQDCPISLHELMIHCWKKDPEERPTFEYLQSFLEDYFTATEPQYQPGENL
# Vascular endothelial growth factor receptor 3 (Homo sapiens), sequence (P35916 whole entry): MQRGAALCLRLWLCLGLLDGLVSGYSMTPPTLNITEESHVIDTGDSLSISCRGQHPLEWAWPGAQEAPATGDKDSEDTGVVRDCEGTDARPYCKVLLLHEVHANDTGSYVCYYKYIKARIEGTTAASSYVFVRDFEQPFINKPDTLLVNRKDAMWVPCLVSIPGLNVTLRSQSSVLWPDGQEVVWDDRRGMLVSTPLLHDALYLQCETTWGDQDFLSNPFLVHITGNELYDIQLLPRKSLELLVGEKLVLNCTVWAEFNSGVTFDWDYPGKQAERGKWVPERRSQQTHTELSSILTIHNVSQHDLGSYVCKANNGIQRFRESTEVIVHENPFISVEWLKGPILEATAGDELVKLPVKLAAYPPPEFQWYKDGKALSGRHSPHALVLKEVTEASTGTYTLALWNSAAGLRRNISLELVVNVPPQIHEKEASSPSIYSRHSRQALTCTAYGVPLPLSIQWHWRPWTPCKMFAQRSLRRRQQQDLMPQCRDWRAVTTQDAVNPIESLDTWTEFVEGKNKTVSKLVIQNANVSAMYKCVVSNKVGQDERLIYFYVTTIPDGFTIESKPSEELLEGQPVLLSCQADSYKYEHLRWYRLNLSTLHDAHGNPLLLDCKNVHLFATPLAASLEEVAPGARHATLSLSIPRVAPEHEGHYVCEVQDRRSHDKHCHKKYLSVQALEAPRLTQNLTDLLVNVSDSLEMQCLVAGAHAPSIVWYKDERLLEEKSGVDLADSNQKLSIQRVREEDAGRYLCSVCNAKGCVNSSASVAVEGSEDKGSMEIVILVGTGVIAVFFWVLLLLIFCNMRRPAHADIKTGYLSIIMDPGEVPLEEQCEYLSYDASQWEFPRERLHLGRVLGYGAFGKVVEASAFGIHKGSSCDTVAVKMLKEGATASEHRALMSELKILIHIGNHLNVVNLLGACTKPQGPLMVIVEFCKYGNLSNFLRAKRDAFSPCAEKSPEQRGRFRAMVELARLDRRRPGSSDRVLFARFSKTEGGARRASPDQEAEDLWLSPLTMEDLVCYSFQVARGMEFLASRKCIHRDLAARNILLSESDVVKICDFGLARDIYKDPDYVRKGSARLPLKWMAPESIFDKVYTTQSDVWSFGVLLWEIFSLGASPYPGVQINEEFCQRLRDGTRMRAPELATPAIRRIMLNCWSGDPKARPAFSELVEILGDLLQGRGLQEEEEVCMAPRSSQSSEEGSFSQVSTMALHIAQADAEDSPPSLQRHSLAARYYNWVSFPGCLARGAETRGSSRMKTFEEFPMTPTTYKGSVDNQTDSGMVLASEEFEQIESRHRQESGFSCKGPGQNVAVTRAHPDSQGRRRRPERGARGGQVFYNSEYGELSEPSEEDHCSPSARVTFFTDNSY
Compound,residual activity [1] [%],residual activity [2] [%],residual activity [3] [%],residual activity [4] [%],residual activity [5] [%],residual activity [6] [%],residual activity [7] [%],residual activity [8] [%],residual activity [9] [%],residual activity [10] [%]
COc1cc2nccc(Oc3ccc(NC(=O)Nc4cc(C)on4)c(Cl)c3)c2cc1OC,-1,0,0,5,1,47,17,104,105,–
O=C1Nc2ccc(Cl)cc2/C1=C/c1cc(Cl)c(O)c(Cl)c1,1,7,1,67,25,46,14,–,91,82
O=C1Cc2c([nH]c3ccc(Br)cc23)-c2ccccc2N1,22,49,23,31,11,6,-1,96,–,–
O=C(NC(NC(=S)Nc1ccc(F)c([N+](=O)[O-])c1)C(Cl)(Cl)Cl)C(c1ccccc1)c1ccccc1 (stereo unspecified),76,89,71,104,58,88,74,100,86,87
CN(C)S(=O)(=O)c1ccc2c(c1)/C(=C/c1cc3c([nH]1)CCCC3)C(=O)N2,46,4,0,22,24,5,5,84,–,–
Nc1n[nH]c2nc3ccccc3nc12,44,74,66,73,73,78,37,94,–,85
COc1ccc(Cl)cc1NC(=O)Nc1cc(C)nc2ccccc12,93,89,73,–,–,93,77,–,99,92
Fc1ccc(-c2nc3n(c2-c2ccncc2)CCS3)cc1,43,90,84,92,83,–,83,–,–,–
O=c1cc(N2CCOCC2)oc2c(-c3ccccc3)cccc12,72,66,62,–,–,–,70,–,–,77
COc1ccc2c(c1)c(C1=C(c3c[nH]c4ccccc34)C(=O)NC1=O)cn2CCCN(C)C,0,59,36,–,60,75,30,51,–,–
CSc1nc(-c2ccc(F)cc2)c(-c2ccnc(NC(C)c3ccccc3)c2)[nH]1 (stereo unspecified),64,–,41,87,69,75,56,91,–,–
COc1cc2ncnc(Nc3cccc(Cl)c3)c2cc1OC,6,88,38,41,6,–,50,–,106,–
CC(C)(C)n1nc(Cc2cccc3ccccc23)c2c(N)ncnc21,5,59,6,30,3,–,44,96,98,–
O=C(Nc1nc2ccccc2n1CCN1CCOCC1)c1cccc([N+](=O)[O-])c1,40,8,5,–,–,70,67,85,–,–
O=C1Nc2ccccc2/C1=C\c1c(Cl)[nH]c2ccccc12,8,79,27,81,59,–,69,–,99,–
O=C(c1ccccc1)c1ccc(N2CCOCC2)cc1O,85,75,55,–,–,95,89,–,–,88
O=C(Nc1ccc(Cl)cc1)c1ccccc1NCc1ccncc1,0,1,0,102,70,–,58,–,–,–
NC(=O)c1ccc(-c2nc(-c3ccc4c(c3)OCCO4)c(-c3ccccn3)[nH]2)cc1,46,74,64,81,83,–,94,–,–,88
CC(C)[C@H](CO)Nc1nc(Nc2cc(N)cc(Cl)c2)c2ncn(C(C)C)c2n1,3,55,21,9,0,–,–,44,58,40

Compound,residual activity [1] [%],residual activity [2] [%],residual activity [3] [%],residual activity [4] [%],residual activity [5] [%],residual activity [6] [%],residual activity [7] [%],residual activity [8] [%],residual activity [9] [%],residual activity [10] [%]
O=S(=O)(NCCNC/C=C/c1ccc(Br)cc1)c1cccc2cnccc12,26,116,–,75,55,76,42,–,–,81
CCN1/C(=C/C(C)=O)Sc2ccc(OC)cc21,65,81,66,80,–,74,55,–,–,79
N#Cc1c(NC(=O)c2cccc3ccccc23)sc2c1CCCC2,86,69,74,72,87,–,90,98,–,90
Nc1ncnc2c1cnn2-c1ccccc1,82,–,67,79,58,100,–,–,–,93
Nc1nccc(-c2c(-c3ccc(F)cc3)ncn2C2CCNCC2)n1,10,–,–,–,–,82,61,–,–,–
NCCNc1ncc(C(N)=O)c(Nc2cccc(C(F)(F)F)c2)n1,48,57,4,–,–,13,0,79,–,73
CC(C)N(CCC(=O)c1ccc2ccccc2c1)Cc1ccccc1,–,–,125,88,88,82,80,–,–,–
NC(=O)c1cccc(-c2cc(Nc3ccc(OC(F)(F)F)cc3)ncn2)c1,81,74,73,–,78,–,88,–,–,100
COc1cc2c(cc1OC)-c1n[nH]c(Nc3cccc(F)c3)c1C2,–,1,0,16,0,–,44,–,–,81
CCOc1nc(NC(=O)Cc2cc(OC)ccc2OC)cc(N)c1C#N,64,–,53,–,–,–,72,–,–,–
N#C/C(=C\c1ccc(O)c(O)c1)C(=O)NCc1ccccc1,–,67,81,–,80,–,85,–,–,–
COc1ccc(COc2ccc(Cc3cnc(N)nc3N)cc2OC)cc1,115,–,–,–,–,–,63,–,–,–
O=c1c(-c2ccc(F)cc2)c(-c2ccncc2)[nH]n1-c1ccc(Cl)cc1,20,–,61,–,66,–,–,100,–,100
N#C/C(=C1/Nc2ccccc2S1)c1ccnc(NCCc2cccnc2)n1,22,70,31,–,–,79,18,–,–,–
Oc1cccc(-c2nc(N3CCOCC3)c3oc4ncccc4c3n2)c1,–,78,80,82,88,–,85,–,93,–
CC(C)(C)c1nc2c3ccc(F)cc3c3c(=O)[nH]ccc3c2[nH]1,16,54,18,–,–,19,11,66,–,68
O=C1NC(=O)C(c2cn(CCCn3ccnc3)c3ccccc23)=C1Nc1ccccc1,9,66,40,–,–,54,13,30,75,59
O=S(=O)(c1cccc2cnccc12)N1CCCNCC1,52,–,–,–,–,–,83,–,–,–
CCCCc1c(-c2ccc(O)cc2)[nH]c2nccnc12,2,–,6,43,11,7,4,90,86,90

# Reference: ChEMBL document CHEMBL2218924, “A broad activity screen in support of a chemogenomic map for kinase signalling research and drug discovery” (Biochem J, 2013)
